Data reported in PubChem BioAssay AID602333 (Sanford-Burnham Center for Chemical Genomics, 2012).
The campaign covered roughly 1,900 compounds. About 240 (13%) were called active. This is one part of a sample in which actives are shown more often than they occur.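 How the source made its calls: active means mean inhibition at least 40% at 20 µM, or signal 3 deviations below plate average, so some actives read negative; inactive means the rest.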

Molecular target: Prothrombin (Bos taurus) (UniProt P00735)
Sequence (P00735 whole entry, looked up): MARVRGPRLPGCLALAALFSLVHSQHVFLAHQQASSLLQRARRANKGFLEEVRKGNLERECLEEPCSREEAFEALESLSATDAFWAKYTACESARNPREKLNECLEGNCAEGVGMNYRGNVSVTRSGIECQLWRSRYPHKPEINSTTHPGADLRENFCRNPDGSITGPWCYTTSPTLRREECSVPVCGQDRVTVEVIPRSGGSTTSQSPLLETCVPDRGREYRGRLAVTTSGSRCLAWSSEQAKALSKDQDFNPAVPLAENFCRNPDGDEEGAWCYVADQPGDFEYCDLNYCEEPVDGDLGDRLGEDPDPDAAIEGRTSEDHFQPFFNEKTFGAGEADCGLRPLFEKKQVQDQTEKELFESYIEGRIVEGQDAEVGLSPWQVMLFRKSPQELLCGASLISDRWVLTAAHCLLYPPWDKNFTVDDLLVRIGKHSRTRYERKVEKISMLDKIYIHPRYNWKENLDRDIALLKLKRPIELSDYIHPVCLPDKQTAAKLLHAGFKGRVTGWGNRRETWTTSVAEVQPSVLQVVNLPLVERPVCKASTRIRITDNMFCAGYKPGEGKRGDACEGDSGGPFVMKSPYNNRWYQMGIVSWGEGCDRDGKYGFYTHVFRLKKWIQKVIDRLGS
Assay: bovine thrombin protease inhibition, confirmation, counter-screen for Rpn11 inhibitor project, biochemical, fluorescence polarization, single concentration (AID 602333);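 further: plate controls were thrombin with DMSO for no effect and buffer wells lacking thrombin for full effect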
Conditions: bovine thrombin cleavage of Ub4-pepOG, at 20 µM, hits give high values

SMILES | inhibition
Cc1cccc(N2C(=O)NC(=O)/C(=C\c3cnn(-c4ccccc4)c3)C2=O)c1 | 6.14% (inactive)
O=c1[nH]c(=O)n(Cc2ccccc2)c(O)c1/C=N/Nc1c(F)c(F)c(F)c(F)c1F | 12.8% (inactive)
CCN1C(=O)C(=Cc2c(C)n(CC(=O)NCC3CCCO3)c3ccccc23)C(=O)N(CC)C1=S (stereo not drawn) | 53.3% (active)
